Data from PubChem BioAssay AID565 (University of Pittsburgh Molecular Library Screening Center, 2006).
Screen size: about 65,000 compounds; about 1,200 (1.8%) were called active. Cut-off read from the data, not from the text of the source: active = inhibition above about 50%; inactive = the rest. The full list was thinned out, with actives kept by preference.

Target: Gag-Pol polyprotein (Human immunodeficiency virus type 1 group M subtype B (isolate HXB2)) (UniProt P04585)
Assay: blockers of HIV-1 RNase H RNA/DNA cleavage – biochemical, fluorescence, primary screen (AID 565)
Settings: RT-RNase H RNA/DNA duplex cleavage, at 10 µM, hits give high values

| Compound | inhibition |
| --- | --- |
| COc1ccc(N(Cc2cc3cc(OC)ccc3[nH]c2=O)S(C)(=O)=O)cc1 | -0.75% (inactive) |
| COc1ccc(OC)c2c(N)c(C#N)c(C(F)(F)C(F)(F)F)nc12 | -3.29% (inactive) |
| COC(=O)C(C)Sc1nc2c(c(=O)n(C)c(=O)n2C)n1Cc1cccc(C)c1 (stereo unspecified) | 8.94% (inactive) |
| O=C(Nc1ccc(-c2nnc(-c3ccccc3)o2)cc1)C1CCCO1 (stereo unspecified) | 4.33% (inactive) |
| Fc1ccccc1OCCSc1nc2ccccc2o1 | -31.7% (inactive) |
| COc1c(C)cccc1C(=O)Nc1cc(Cl)ccc1N1CCOCC1 | -7.75% (inactive) |
| CCc1c(C)[nH]c(=S)c(C#N)c1C | 84.3% (active) |
| CCOC(=O)Cn1c(SC)nc2sc3c(c2c1=O)CC(C)(C)OC3 | -12.4% (inactive) |
| CCOc1cc(S(=O)(=O)NCc2ccc3c(c2)OCO3)ccc1F | -4.32% (inactive) |
| Cn1nnc(NC(=O)CSc2ncn[nH]2)n1 | -0.52% (inactive) |
| c1ccc(CCn2nnnc2CN2CCN(C3CCCC3)CC2)cc1 | -0.5% (inactive) |
| CCOc1ncccc1C(=O)OCc1cn2cc(Cl)ccc2n1 | -19.9% (inactive) |
| CCOC(=O)C(C(=O)OCC)C(C#N)c1ccccc1 (stereo unspecified) | -13.1% (inactive) |
| O=C(Nc1ccc(Oc2ccccc2)cc1)c1ccco1 | -7.33% (inactive) |
| Cc1ccc(Nc2nc(CSc3nnnn3-c3ccccc3)cc(=O)[nH]2)cc1 | 2.45% (inactive) |
| O=C(Nc1ccc(-c2nnc(-c3ccccc3)o2)cc1)c1ccc(Br)o1 | -4.57% (inactive) |
| COc1ccc(OCC(=O)N2CCOCC2)cc1 | -8.89% (inactive) |
| CCN(Cc1ccccc1)C(=O)CSc1nc(C)cc2c1C(=O)OC2 | -15.7% (inactive) |
| CCOc1ccc2[nH]c(=O)c(CN(CCCO)C(C)=O)cc2c1 | 84.7% (active) |
| N#Cc1ccccc1-n1c(N)c(C(=O)N2CCCC2)sc1=S | 68% (active) |
| COC(=O)N(c1ccc(OC)cc1)P1(=S)OCCC(C)O1 (stereo unspecified) | 94.7% (active) |

| Compound | inhibition |
| --- | --- |
| CC1(C)CC(=O)C2=C(C1)NCN(CCCN1CCOCC1)C2 | -6.75% (inactive) |
| Cc1ccc(-n2nc(-c3ccco3)cc2C(=O)NCc2cccnc2)cc1 | 61.9% (active) |
| COc1ccc(N2CCN(C(=O)CSc3nc4cc(OC)c(OC)cc4cc3C#N)CC2)cc1 | 36.4% (inactive) |
| O=C(Nc1cc(N2CCOCC2)ncn1)NC1(C(F)(F)F)Oc2ccc(Cl)cc2O1 (stereo unspecified) | 62.3% (active) |
| CCN(CC)c1ccc2oc(=O)c(C)nc2c1 | 68.2% (active) |
| N#Cc1ccc(OCCN2C(=O)NC3(CCSC3)C2=O)cc1 (stereo unspecified) | -7.99% (inactive) |
| CCn1c(=N)c(S(=O)(=O)c2ccc(F)cc2)cc2c(=O)n3ccccc3nc21 | 2.52% (inactive) |
| Clc1ccc(Cc2nnc(-c3cccs3)o2)cc1 | -42.9% (inactive) |
| COc1ccc(OC)c2sc(NC(=O)C3COc4ccccc4O3)nc12 (stereo unspecified) | 1.92% (inactive) |
| Cc1ccccc1OCC(=O)Nc1ccc(N2CCN(C(=O)C(C)C)CC2)c(Cl)c1 | -29% (inactive) |
| COC(=O)c1ccc2c(=O)n(CC3CCCO3)c(=S)[nH]c2c1 (stereo unspecified) | 0.2% (inactive) |
| CC(=O)Oc1ccc(C)cc1N1C(=O)c2ccc(C(=O)O)cc2C1=O | -4.48% (inactive) |
| Cc1cc(C)n(C(=O)c2ccc(S(=O)(=O)N3CCCC3)cc2)n1 | -7.85% (inactive) |
| Cn1c(=O)[nH]c(=O)c2c1nc(CN(Cc1ccccc1)Cc1ccccc1)n2CCN1CCOCC1 | -6.59% (inactive) |
| N#CC(=C1SC=CS1)c1nc(-c2ccccc2)cs1 | 55.1% (active) |
| CC(C)CC(=O)N=C1SC2CS(=O)(=O)CC2N1CCc1ccccc1 (stereo unspecified) | -0.09% (inactive) |
| CCS(=O)(=O)N1CCCC(C(=O)NCc2ccc(C)cc2)C1 (stereo unspecified) | -25.4% (inactive) |
| c1ccc(Nc2nc(-c3ccncc3)cs2)nc1 | -13.7% (inactive) |
| COc1cc(C2C(C(=O)c3ccc(C)o3)=C(O)C(=O)N2Cc2cccnc2)ccc1O (stereo unspecified) | 5.97% (inactive) |
| CCN(CC)CCN1C(=O)C(=O)/C(=C(/O)c2ccc(OC)c(OC)c2)C1c1ccccn1 (stereo unspecified) | 5.17% (inactive) |
| O=S(=O)(c1ccc2ccccc2c1)N1CCN(S(=O)(=O)N2CCOCC2)CC1 | -6.43% (inactive) |

| Compound | inhibition |
| --- | --- |
| O=C(Nc1nc(-c2ccc3c(c2)OCO3)cs1)c1ccncc1 | -9.11% (inactive) |
| Oc1ccc(-c2csc(Nc3cccnc3)n2)cc1 | 34.2% (inactive) |
| CCOC(=O)c1sc(=S)n(-c2cccc(OC)c2)c1N | 65.1% (active) |
| CCCC(=O)N1CCc2[nH]c3ccccc3c2C1 | 51.2% (active) |
| Cc1ccc(NC(=O)c2nc[nH]c2C(=O)N2CCCCC2)c(C(=O)c2ccccc2)c1 | 2.94% (inactive) |
| COCCCNC(=O)Cn1cc(C(=O)C2CC2)c2ccccc21 | -5.05% (inactive) |
| Cn1c(=NC(=O)c2ccco2)sc2cccc(F)c21 | -27.2% (inactive) |
| CCCCn1c(SCc2ncc(-c3ccccc3)o2)nc2cc(S(N)(=O)=O)ccc21 | -15.2% (inactive) |
| COc1ccc(OC)c(Nc2nc(-c3ccc(O)c(O)c3)cs2)c1 | 71.9% (active) |
| CC(=O)N1CCN(CCN=CC2=C(O)CC(C)(C)CC2=O)CC1 | -3.55% (inactive) |
| Cc1cccc(-n2c(N)cc(=O)nc2SC(C)C(=O)NC2CCCCC2)c1 (stereo unspecified) | -4.66% (inactive) |
| CSCCC1NC2(C(=O)Nc3ccc(Cl)cc32)[C@@H]2C(=O)N(C3CCCC3)C(=O)[C@H]12 (stereo partly specified) | 2.23% (inactive) |
| CCN(CC)C(=O)CSc1nnc(-c2cccc(OC)c2)o1 | -4.72% (inactive) |
| CCC(C)Sc1nc2c(c(=O)[nH]c(=O)n2C)n1CC(O)COc1cccc2ccccc12 (stereo unspecified) | 76.5% (active) |
| Cc1cccc(NC(=O)COc2ccc(Br)cc2C)n1 | -9.39% (inactive) |
| O=C(NCc1ccccn1)c1cc2ccccc2oc1=O | -3.63% (inactive) |
| CCC(=O)Nc1cccc(NC(=O)CSc2nnc(-c3ccc(NS(C)(=O)=O)cc3)n2C)c1 | -1.65% (inactive) |
| Cc1cccc(NC(=O)C2CCCN2S(=O)(=O)c2ccc(F)cc2)c1C (stereo unspecified) | -5.03% (inactive) |
| O=C(CC1Nc2ccccc2NC1=O)Nc1ccccc1 (stereo unspecified) | -4.38% (inactive) |
